HTR2A ag = activates the mouse 5-HT2A serotonin receptor; P35363; CHO-K1 mHTR2A beta-arrestin complementation, luminescence; percent of 30 µM serotonin response; activation, % at 7.6 µM; 360,000 compounds, 0.66% hits; AID 624169;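 active means activation above a run cutoff, the mean activation of all tested compounds plus 3 SD, cut at about 14% in these data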;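 further: 0% = plate median of compound wells and 100% = 30 µM serotonin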
Target sequence (P35363 whole entry, looked up): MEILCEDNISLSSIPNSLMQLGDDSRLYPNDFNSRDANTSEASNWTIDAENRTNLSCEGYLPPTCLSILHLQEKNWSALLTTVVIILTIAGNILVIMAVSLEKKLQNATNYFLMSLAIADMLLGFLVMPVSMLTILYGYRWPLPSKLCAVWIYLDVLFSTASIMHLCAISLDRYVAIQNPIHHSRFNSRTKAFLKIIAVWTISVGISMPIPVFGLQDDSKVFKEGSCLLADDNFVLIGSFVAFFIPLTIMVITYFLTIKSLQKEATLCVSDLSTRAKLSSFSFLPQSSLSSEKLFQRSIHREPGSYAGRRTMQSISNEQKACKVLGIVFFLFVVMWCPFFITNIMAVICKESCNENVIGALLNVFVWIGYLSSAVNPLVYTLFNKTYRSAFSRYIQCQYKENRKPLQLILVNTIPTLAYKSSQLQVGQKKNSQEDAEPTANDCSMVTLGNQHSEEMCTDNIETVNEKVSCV
bovine MsrA act = activators of bovine methionine sulfoxide reductase A | 360,000 compounds, 0.3% hits | activation, % at 10.6 µM | purified bovine MsrA, absorbance read-out; in the data active means activation above about 7.5%;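 further: 0% = vehicle and 100% = reference activator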
MsrA inhibitor = inhibits bovine methionine sulfoxide reductase A | purified bovine MsrA, absorbance read-out | inhibition, % at 15.5 µM | 360,000 compounds, 0.75% hits; in the data active means inhibition above about 4.5%;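 further: 0% = vehicle wells with enzyme and 100% = reference inhibitor wells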
GC-A act = GC-A (human) enzyme activation; P16066; HEK293 GC-A cells, cGMP TR-FRET, EC30 ANP; 0% at EC30 ANP, 100% saturating ANP; activation, % at 10 µM; 370,000 compounds, 0.14% hits; in the data active means activation above about 40%
NPR2 activator = GC-B (human) receptor activation | 370,000 compounds, 0.11% hits | P20594 | HEK293-GC-B cells, CNP EC30, cGMP TR-FRET; 0% at EC30 CNP, 100% saturating CNP | activation, % at 10 µM;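 active means activation at 10 µM reaching about 35% in either raw or pattern-adjusted values, limit read from the data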
MOR ag counter = activates human mu opioid receptor in HTR2A counterscreen | shares compounds with HTR2A ag | U2OS OPRM1 beta-arrestin PathHunter, luminescence; DMSO 0%, DAMGO 9.3 µM 100% | activation, % at 9.3 µM | 2,300 compounds, 5.3% hits | AID 624380;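 active means mean activation above the mean of DMSO-only wells plus 3 SD, cut at about 0.5% in these data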
HTR2A ag conf = confirmation of mouse HTR2A serotonin receptor agonists. shares compounds with HTR2A ag. CHO-K1 PathHunter beta-arrestin recruitment, luminescence; DMSO 0%, 30 µM serotonin 100%. activation, % at 7.6 µM. 2,300 compounds, 19% hits. AID 624381;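 active means mean activation across triplicates above the hit threshold derived in the original primary screen, cut at about 15% in these data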
* = called active by the depositor; / = no result shown. Compounds with a hit are over-represented: about 1.8% of the library has one in this group of screens.

SMILES	HTR2A ag	bovine MsrA act	MsrA inhibitor	GC-A act	NPR2 activator	MOR ag counter	HTR2A ag conf
Cc1[nH]c(=O)nc(SCc2ccc(Cl)c(Cl)c2)c1C#N	14.6*	-2.7	0.9	0.1	-3.7	0.8*	2.1
CC(=O)NCCNC(=O)C1(C)Cc2c(-c3ccc(C(N)=O)cc3)ccnc2O1 (stereo not given)	23.6*	-3.4	-0.3	0.3	2.3	-0.6	-1.1
COc1cccc(C(=O)Nc2nc(-c3ccc4c(c3)OCO4)cs2)c1	16.3*	-8.7	1.1	6.9	0.5	-0.5	-6.3
CCOC(=O)C1CCN(S(=O)(=O)c2c(C)n(C)c(=O)n(C)c2=O)CC1	20.9*	-2.6	0.8	-0.2	2.5	-0.7	-1.2
CC(C)CNS(=O)(=O)/C=C/c1ccccc1CNC(=O)OC(C)(C)C	/	/	/	0.6	-1.3	/	/
CC(=O)Oc1ccc(/C=N/NC2=NS(=O)(=O)c3ccccc32)cc1	4.9	-2.2	3.4	0.3	3.5	/	/
O=C(CSc1nn(-c2ccccc2)c(=S)s1)Nn1cnnc1	9.7	-14.4	2.0	-3.6	8.4	/	/
O=C(NCc1ccccc1)C1C(c2ccccc2)=Nc2ccccc2N1C(=O)c1cnccn1 (stereo not given)	14.4*	/	3.4	-4.9	-2.9	-0.5	0.4
S=c1[nH]c(-c2ccccc2)cs1	5.6	-1.4	2.3	0.8	2.5	/	/
O=C(Cc1ccc(NC(=O)C2CCCN(C(=O)C3CCCCC3)C2)cc1)Nc1cccc(C(=O)N2CCCC2)c1 (stereo not given)	10.3	-10.6	0.8	0.5	-0.9	/	/
CC1(C(=O)NCC2CC2)Cc2c(-c3cccc(C(N)=O)c3)ccnc2O1 (stereo not given)	14.4*	-3.5	-1.5	0.5	-0.5	-0.5	-1.3
CCCC1CCC2(CCC(=O)N2CCC#N)CC1 (stereo not given)	/	/	/	-0.3	-8.2	/	/
CCOC(=O)C(=CNc1ccc2c(c1)CCN2C(C)=O)C(=O)OCC	19.2*	-4.8	4.9*	-2.1	15.5	-0.4	8.3
C=CCn1c(C)cc(C(=O)CN2NS(=O)(=O)c3ccccc3C2=O)c1C	-8.6	0.3	1.4	-0.6	-7.3	/	/
CCCCN(C=O)c1c(CC)nc2c(OCC(=O)N3CCOCC3)cccn12	16.4*	0.3	-0.1	2.5	-3.7	-0.5	-3.3
CCn1ccnc1CN(C)C(=O)C1CCC(=O)N(Cc2cccc(C(F)(F)F)c2)C1 (stereo not given)	15.4*	-8.7	0.0	-1.3	-4.2	-0.7	-4.0
O=C(Cc1ccc(NC(=O)C2CCCN(C(=O)C3CCC3)C2)cc1)Nc1ccc(C(=O)N2CCOCC2)cc1 (stereo not given)	17.1*	-1.3	-0.5	-1.3	-1.5	0.0	1.4
Cn1ccnc1SCCC#N	-1.3	-2.6	-0.2	0.3	-1.2	/	/
CCOC(=O)c1nn(-c2ccccc2)c2nc(-c3ccc(OC)cc3)c(C#N)c(=O)n12	19.4*	-0.7	2.4	3.0	4.1	0.6*	8.3
O=C1N(Cc2ccccc2)c2ccccc2C12CCCc1oc(CCc3ccccc3)nc12 (stereo not given)	/	/	/	-3.5	5.0	/	/
Cc1ccc(SCC(=O)N(C)C2CCS(=O)(=O)C2)cc1 (stereo not given)	2.9	-0.6	0.4	2.6	6.5	/	/
Cc1ccc(NC(=O)/C=C2\NC(=O)CS2)cc1	1.6	-3.0	1.0	2.1	2.6	/	/
Cc1ccc(NC(=O)CSc2nc3ccccc3c(=O)n2CCCN2CCCCC2)cc1Cl	30.3*	-4.9	-1.2	-7.8	-2.1	-0.2	9.8
CCOC(=O)C1CCN(S(=O)(=O)c2cn(C)c(=O)n(C)c2=O)CC1	-2.8	-2.0	-1.4	0.0	2.9	/	/
COc1ccc2[nH]c(C)c(CCNC(=S)Nc3ccccc3C)c2c1	16.5*	-0.7	0.4	-0.2	-6.7	-0.5	-3.6
SMILES	HTR2A ag	bovine MsrA act	MsrA inhibitor	GC-A act	NPR2 activator	MOR ag counter	HTR2A ag conf
CC(C)C[C@H]1CN=C(N(C)C)N1CC(C)C	24.1*	-4.2	0.6	-3.7	-0.1	-0.7	-1.8
CC(C)(C)c1ccc(C(=O)Nc2ccc3c(c2)C(=O)NC3=O)cc1	16.5*	-0.9	-0.1	-5.1	-9.3	-0.5	-3.5
COc1cc(Br)c(-c2sc(Nc3ccccc3)n[n+]2-c2ccc(F)cc2)cc1OC	1.2	0.1	1.2	-6.0	-21.4	/	/
CCCc1cc(CCC)n2nc(N)nc2n1	15.2*	-7.2	0.3	3.3	5.8	-0.5	-2.6
O=C(Cc1ccc(NC(=O)C2CCCN(C(=O)C3CC3)C2)cc1)Nc1cccc(C(=O)N2CCCC2)c1 (stereo not given)	15.3*	-3.6	-1.5	-4.6	-3.7	-0.8	-3.8
Cc1cc(NN)nc(NS(=O)(=O)c2ccc(Cl)cc2)n1	15.6*	4.5	1.3	-0.2	0.4	0.0	7.2
O=C(O)CCC(=O)N1CCc2cc(S(=O)(=O)N3CCN(c4ccc(F)cc4)CC3)ccc21	14.8*	-0.8	-0.2	-0.1	3.5	-0.3	-1.2
CC1CC(C)CN(CCCNS(=O)(=O)c2cc3c(cc2Br)CCN3C(=O)C2CC2)C1 (stereo not given)	/	/	/	0.3	-5.7	/	/
COc1ccccc1/C=N/NC(=O)c1cccc(NC(=O)c2ccccc2Cl)c1	0.3	-14.7	1.7	0.3	4.9	/	/
O=P(Nc1ccccc1)(Nc1ccccc1)c1ccccc1	14.9*	-8.3	1.6	-8.5	-7.9	-0.7	-2.8
O=C(COC(=O)c1ccc(O)cc1)NC(=O)NCc1ccccc1	-4.8	-3.6	0.3	-2.5	-4.8	/	/
CCCOc1c(OC)cccc1C1CC(=O)Nc2cc3c(cc21)OCCO3 (stereo not given)	4.6	-4.1	0.0	1.1	-0.1	/	/
CC1(C)C(C=C(Cl)Cl)C1C(=O)N1CCN(Cc2ccccc2)CC1 (stereo not given)	20.0*	-7.2	-0.6	1.1	3.8	-0.5	75.7*
COc1ncc(-c2ccc3c(c2)S(=O)(=O)c2cccc(C(=O)O)c2C3=O)cn1	17.9*	-6.2	2.3	3.4	5.2	-0.6	-2.7
CC(=O)Nc1nc(C)cs1	15.6*	-7.0	0.8	1.2	3.4	-0.3	-0.8
Cc1cc(NS(=O)(=O)c2ccc(NC(=O)c3cnc4sccn4c3=O)cc2)nc(C)n1	-2.1	-4.6	1.4	3.4	4.7	/	/
O=S1(=O)N=C(N(CCO)/N=C/c2ccc(Cl)cc2)c2ccccc21	0.1	-0.3	0.4	15.0	29.4	/	/
C[C@H]1[C@@H](OC(=O)NCc2ccco2)CC[C@@]23CCCN2C(=O)CCC[C@@H]13	/	/	/	-1.5	-0.3	/	/
CC(C)N1CCCCC(NC(=O)Cc2ccccc2)C1=O (stereo not given)	/	/	/	4.1	4.8	/	/
Cc1cccc(CCNC(=O)Cn2nc(-c3ccccc3)ccc2=O)c1	/	/	/	-0.5	1.5	/	/
CCCC(=O)N1CCC(C(=O)NC2CCCc3ccccc32)CC1 (stereo not given)	/	/	/	0.6	9.6	/	/

Screening data (PubChem)
